Screening data: PubChem BioAssay, National Center for Advancing Translational Sciences (NCATS)
DT40 TDP1 no CPT: qHTS for Inhibitors of human tyrosyl-DNA phosphodiesterase 1 (TDP1): qHTS in cells in absence of CPT; DT40 Tdp1-/- hTDP1 cells, no CPT, ATP luminescence, 48 h; Potency, µM (doses to about 46.2 µM), hits mostly inhibitors; 420,000 compounds, 15% hits; note: nearly all actives have a fitted effect of over 55% in size
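Camptothecin absent (DMSO only). Human TDP1-complemented DT40 knockout cells, 400 cells/well, 37 °C for minimum 48 hr; ATP measured via CellTiter-Glo, 30 min dark incubation, luminescence.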
Giardia killer: Giardia lamblia killing; Giardia lamblia trophozoite viability; activity change, % at 7.66 µM, hits read low; 340,000 compounds, 0.15% hits; AID 540267; in the data active = activity change below about -80%; inconclusive = between about -30% and that limit;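 note: parasites exposed to compound for two days anaerobically before the ATP read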
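Compounds were tested on trophozoites seeded at 100 cells/well and held 48 hrs at 37 deg C anaerobically. An ATP-based luminescent kit measured the remaining live cells.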
ELG1 repair inh: ELG1-dependent DNA repair inhibition | Potency, µM (highest dose often 46.1 µM), hits mostly inhibitors | HEK293T ELG1-luciferase reporter, luminescence, 16 h; DNA damage induced by 5-fluorouridine | 330,000 compounds, 2.3% hits | AID 504467; note: nearly all actives have a fitted effect of over 55% in size
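Reporter activity after DNA damage by 5-fluorouridine is monitored. Compound-treated cells incubate 16 hr at 37 °C, then ONE-Glo is added for 30 min before luminescence reading.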
TDP1 block: inhibitors of human tyrosyl-DNA phosphodiesterase TDP1; Q9NUW8; recombinant TDP1, AlphaScreen DNA substrate cleavage; Potency, µM (titrated, usually from 130 µM), hits mostly inhibitors; 350,000 compounds, 0.28% hits; AID 485290; note: nearly all actives have a fitted effect of over 40% in size
Target sequence (Q9NUW8 whole entry, looked up): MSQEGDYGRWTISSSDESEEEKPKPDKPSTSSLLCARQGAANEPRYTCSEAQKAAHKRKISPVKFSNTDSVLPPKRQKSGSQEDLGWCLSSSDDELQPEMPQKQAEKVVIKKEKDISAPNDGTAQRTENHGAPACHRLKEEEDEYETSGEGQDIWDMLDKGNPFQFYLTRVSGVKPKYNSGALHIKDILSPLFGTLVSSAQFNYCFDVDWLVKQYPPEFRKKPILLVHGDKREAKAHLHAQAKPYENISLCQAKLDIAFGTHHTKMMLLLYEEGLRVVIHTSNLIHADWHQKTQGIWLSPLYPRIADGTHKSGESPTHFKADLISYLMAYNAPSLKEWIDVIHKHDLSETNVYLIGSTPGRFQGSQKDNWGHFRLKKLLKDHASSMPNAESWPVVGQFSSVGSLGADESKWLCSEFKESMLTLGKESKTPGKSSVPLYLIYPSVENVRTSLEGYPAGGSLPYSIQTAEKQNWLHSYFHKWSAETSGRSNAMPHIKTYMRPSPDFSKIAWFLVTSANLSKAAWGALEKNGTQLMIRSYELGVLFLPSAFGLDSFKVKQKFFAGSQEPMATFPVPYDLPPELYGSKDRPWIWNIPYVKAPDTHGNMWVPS
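AlphaScreen read-out: signal falls as enzyme removes the 3' tyrosine-FITC from a 5'-biotinylated DNA oligo (15 nM, 5 min, RT). Enzyme was E. coli-made recombinant Tdp1 at 1 nM, exposed to compound for 15 min beforehand; beads 10 ug/ml, 10 min.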
IL-1B inflam inh: inhibitors of inflammasome signaling (IL-1 beta secretion). activity change, % at 57.5 µM. THP-1 LPS/ATP IL-1B secretion, AlphaLISA, 16 h; hits give low values. 360,000 compounds, 4.7% hits. AID 743279; in the data active = activity change below about -50%; inconclusive = mostly about -30% to -49%
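THP-1 cells pretreated 1 hr with compounds (up to 57.5 uM final), then stimulated with LPS (250 ng/mL final) plus ATP (1.25 mM final); secreted IL-1B measured by AlphaLISA after 16 hr, decreased signal indicating inhibition.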
TDP1 cell CPT: DT40-hTDP1 cell growth loss with CPT; Potency, µM (titrated, usually from 46.2 µM), actives largely listed as inhibitors; chicken DT40 Tdp1-/-;hTDP1 cells + 20 nM CPT, ATP luminescence, 48 h; 420,000 compounds, 12% hits; note: nearly all actives have a fitted effect of over 55% in size
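Chicken DT40 Tdp1-/- cells stably complemented with human TDP1 were seeded at 400 cells/well in medium containing 20 nM camptothecin, exposed to pin-transferred compounds, and grown at 37 °C for at least 48 hr. Viability was read as ATP luminescence.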
A number is an active result; - = inactive; ? = inconclusive; . = not tested or not shown; ! = not confirmed by another sample; [ ] = another dose, or the depositor's remark. The list is not random: actives were taken first. Their share in the collection is about 19%. Unless noted, calls come from the whole dose curve; as a rule, active = well fitted curve in the direction sought with a large enough effect; inconclusive = small, poorly fitted or top-dose-only effect, or another doubt; inactive = no such curve, though single readings can be large; an effect the other way counts as inactive or inconclusive.

SMILES	DT40 TDP1 no CPT	Giardia killer	ELG1 repair inh	TDP1 block	IL-1B inflam inh	TDP1 cell CPT
COC(=O)[C@@H]1CCCN1C(=O)CCc1nnc(CCc2c[nH]c3ccccc23)o1	?	-	-	-	-105	?
CNc1nn(-c2cccc(Cl)c2)nc1N	2.1µM	-	?	-	-	?
CCC(=O)/C=C1\Sc2ccc(OC)cc2N1CCO	-	-	-	-	-	-
Cc1c(C(=O)NCc2ccccc2)oc2ccc(S(=O)(=O)N3CCC(C)CC3)cc12	9.2µM	.	.	-	.	9.2µM
S=C(NCc1ccc(Cl)cc1)NC1CCN(Cc2ccccc2)CC1	16µM	-	18µM	-	-92	18µM
O=C(NCc1ccccc1)c1cccnc1Sc1ccccc1	-	-	-	.	-	-
Cc1cc(C)c2c(n1)nn1c(C)c(CCC(=O)NCc3ccco3)c(C)nc21	-	-	?	-	-	-
O=C(Cc1cnc2ncnn2c1)N1CCc2c([nH]c3ccccc23)C1c1ccccn1 (centres undefined)	-	-	-	-	-	-
COc1ccccc1Cn1c(CNS(=O)(=O)c2ccc3c(c2)CCCC3)nc2cccnc21	?	.	.	-	.	?
O=C1C[C@@H](O)[C@@H](O)[C@H]2[C@@H]3C(=O)N(Cc4ccccc4)C(=O)[C@@H]3CC[C@H]12	.	.	.	-[21 µM]	.	.
Nc1nonc1NC(=O)NN=C1CCCCC1	-	-	-	-	-	-
COC(=O)C[C@H]1c2cc(F)cc(F)c2S(=O)(=O)N1C1CCN(Cc2ccccc2)CC1	6.5µM	-	.	.	-	9.2µM
CC(=O)Nc1ccc(NC(=O)CSc2nnc3ccc(-c4cccnc4)nn23)cc1	-	?	-	-	-	-
O=C(CS(=O)(=O)c1nc(-c2ccc(Cl)cc2)cn1-c1ccccc1)Nc1ccc(F)cc1F	?	.	.	-	.	18µM
COC(=O)c1cc2c(n1S(=O)(=O)c1ccc(C)cc1)C(=O)C(=O)c1[nH]cc(C(=O)OCc3ccccc3)c1-2	1.64µM	-	.	.	-84.9	0.82µM
COc1cccc(-c2nn(C)c3sc(C(=O)NCCCN(C)Cc4ccccc4)cc23)c1	16.4µM	-	-	.	-78.8	?
CC1=CC(C)(C)N2C(=O)C3(C(C#N)=C(N)OC4=C3C(=O)CC(C)(C)C4)c3cccc1c32 (centres undefined)	.	.	-	-	.	.
CSc1nc(O)c(/C=C2\C=Nc3ccccc32)[nH]1	?	-	?	-	-	?
COc1ccc(-c2ccc(-c3cc(=O)oc4cc(OC)c(OC)c(OC)c34)cc2)cc1OC	14.6µM	-	10.3µM	-	-	18.4µM
COc1cc(Cl)ccc1OC1(C)CCN(Cc2ccccc2OC(F)F)C1 (centres undefined)	21µM	.	.	.	-	21µM
Cc1noc(NS(=O)(=O)c2ccc(NC(=O)CCN3C(=O)c4ccccc4C3=O)cc2)c1C	-	-	-	-	-	-
COc1ccc(NC(=O)CCNS(=O)(=O)c2ccc3[nH]c(=O)oc3c2)cc1Cl	-	-	-	-	-	-
CC1(Cc2ccc(F)cc2)C(=O)Nc2ccc(-c3cccnc3)cc21 (centres undefined)	10µM	.	.	.	-	23µM
COc1ccc2c(c1)c(/C=C/c1cc[n+](C)cc1)cn2C	4.61µM	-	?	.	-	4.61µM
COc1ccc(C(O)(C2CCCCC2)C(CN2CCOCC2)c2ccccc2)cc1 (centres undefined)	?	-	?	.	-	25.9µM
SMILES	DT40 TDP1 no CPT	Giardia killer	ELG1 repair inh	TDP1 block	IL-1B inflam inh	TDP1 cell CPT
CCCCNc1c(-c2ccc(SC(C)CC)cc2)nc2ccc(Cl)cn12 (centres undefined)	29µM	.	.	.	-	?
CC1=Nc2ccccc2N=C(NC(=O)CSc2nnnn2-c2ccccc2)C1c1ccccc1 (centres undefined)	29µM	-	.	-	-	?
Cn1c(O)c(/C=N/NC(=O)c2cc3ccccc3cc2O)c2ccccc21	14.6µM	-	?	-[0.0935 µM]	-	16.4µM
COc1ccc(NC(=O)CCc2nnc3ccc(N4CCC(C)CC4)nn23)cc1OC	?	-	-	-	-	-
N#C/C(=C(/O)c1ccc(F)cc1)c1nc2ccccc2s1	23.1µM	-	-	-	-	18.4µM
COc1ccc2c3c(cccc13)C(=O)N(O)C2=O	2.06µM	-	-	-	-	2.31µM
CCCCOC(=O)c1cc2c(cn1)[nH]c1ccccc12	18.4µM	.	.	-	.	21.1µM!
